The results in this text go back to PubChem BioAssay (NCATS).

What all share (assay): qHTS profiling for inhibitors of Plasmodium falciparum proliferation (AID 504749); further: nearly all actives have a fitted effect of over 60% in size
Common to all, as to conditions: P. falciparum in erythrocytes, SYBR Green DNA, 72 h; series mostly up to 28.7 µM

For one experiment, the system named is ICS. In short, it runs like this: (§1)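 SYBR Green fluorescence (ex 485 nm, em 535 nm) reports parasite DNA after 72 h compound exposure of infected red cells at 0.3% parasitemia, 2.5% hematocrit; signal normalized to 0.29 uM artemisinin and vehicle wells.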
A further experiment concerns JCK. In short, it runs like this:
as §1

The subject of a further experiment is N140. In short, it runs like this:
as §1

A further experiment deals with P93_24. The gist of the method: as §1
In the next experiment the test system is P94_40. In short, it runs like this: as §1
For a further experiment, the system named is PAD. In short, it runs like this: as §1
The next experiment deals with PC15. In short, it runs like this:
as §1

In another experiment the test system is PC26. In short, it runs like this: as §1
Another experiment deals with PC49. The gist of the method: as §1
Another experiment concerns SC27B. In short, it runs like this:
as §1

Records with an inconclusive call do not appear. Calls of active or inactive are those of the source. The call rests on the fitted dose curve; in most records, active means well fitted inhibition curve with a large enough effect; inconclusive means small, poorly fitted or top-dose-only effect; inactive means flat fitted curve, though single readings scatter.
Potency means the concentration at half of the fitted maximal effect.

As for `CCOC(=O)c1ccc(N)cc1`, the Potency entry with ICS, in the experiment with JCK, with N140, with P93_24, in the experiment on P94_40 and in the experiment on PAD was “inactive” in each case. For the same compound, the Potency result in the experiment with PC15, with PC26, with PC49 and with SC27B was “inactive” in each case.
As to `CC(=O)Nc1ccc(OC(=O)c2ccccc2OC(C)=O)cc1`, the Potency entry with ICS, in the experiment on JCK, in the experiment with N140, in the experiment with P93_24, with P94_40 and with PAD was “inactive” in each case. Besides, the Potency result in the experiment with PC15, in the experiment with PC26, in the experiment with PC49 and in the experiment with SC27B was “inactive” throughout.
For the compound `CCCCCCCCCCCCSCCOCCO`, the Potency result in the experiment with ICS, in the experiment with JCK, in the experiment with N140, in the experiment with P93_24, in the experiment with P94_40 and in the experiment on PAD was “inactive” in each case. Moreover, the Potency result in the experiment on PC15, in the experiment on PC26, in the experiment on PC49 and with SC27B was “inactive” throughout.
As for `CCCCC(CC)COC(=O)c1ccc(N(C)C)cc1` (configuration not stated), the Potency entry with ICS, in the experiment with JCK, in the experiment on N140, in the experiment on P93_24, in the experiment with P94_40 and in the experiment on PAD was “inactive” in each case. In addition, the Potency result in the experiment with PC15, in the experiment on PC26, in the experiment on PC49 and in the experiment with SC27B was “inactive” each time.
With `O=c1[nH]c(=O)n([C@H]2C[C@H](O)[C@@H](CO)O2)cc1F`, the Potency result with ICS, with JCK, in the experiment on N140, in the experiment with P93_24, in the experiment on P94_40 and in the experiment with PAD was “inactive” throughout. Moreover, the Potency entry in the experiment with PC15, in the experiment with PC26, in the experiment on PC49 and in the experiment on SC27B was “inactive” in each case.
`CC(=O)Nc1ccc(OCC(O)CNC(C)C)cc1` (configuration not stated): the Potency entry in the experiment on ICS, in the experiment on JCK, with N140, in the experiment with P93_24, in the experiment with P94_40 and in the experiment with PAD was “inactive” in each case. Also, the Potency entry in the experiment on PC15, in the experiment on PC26, with PC49 and in the experiment with SC27B was “inactive” each time.
Consider `Cc1ccc(O)c([C@H](CCN(C(C)C)C(C)C)c2ccccc2)c1`, for which the Potency in the experiment with ICS was 1 µM (active); in the experiment on JCK, 7.94 µM (active); in the experiment with N140 it was 2 µM (active); in the experiment with P93_24 it was 4.47 µM (active); in the experiment with P94_40 it was 2.24 µM (active); in the experiment with PAD it was 2.82 µM (active). For the same compound, the Potency was 3.16 µM (active) with PC15, 4.78 µM (active) with PC26, 3.16 µM (active) with PC49 and 4.47 µM (active) in the experiment on SC27B.
As for `CC(C)Cc1ccc(CC(=O)O)cc1`, the Potency result in the experiment on ICS, in the experiment on JCK, in the experiment with N140, in the experiment on P93_24, with P94_40 and in the experiment on PAD was “inactive” each time. Also, the Potency entry in the experiment with PC15, in the experiment with PC26, with PC49 and in the experiment on SC27B was “inactive” each time.
Turning to `CCOC(=O)[C@H](CCc1ccccc1)N[C@@H](C)C(=O)N1[C@H](C(=O)O)C[C@H]2CCCC[C@@H]21`, the Potency result in the experiment with ICS, in the experiment with JCK, in the experiment on N140, with P93_24, in the experiment with P94_40 and in the experiment on PAD was “inactive” each time. Moreover, the Potency entry in the experiment on PC15, with PC26, in the experiment with PC49 and in the experiment with SC27B was “inactive” each time.
Regarding `Cc1nc(-c2ccc(Cl)cc2)oc1COC(C)(C)C(=O)O`, the Potency result in the experiment on ICS, in the experiment with JCK, in the experiment with N140, in the experiment on P93_24, in the experiment on P94_40 and in the experiment with PAD was “inactive” in each case. Besides, the Potency result with PC15, with PC26, with PC49 and with SC27B was “inactive” throughout.
With `O=C(CCN1CCN2CCCC2C1)N1c2ccccc2Sc2ccc(Cl)cc21` (configuration not stated), in the experiment on ICS, the Potency is 5.01 µM (active). In addition, the Potency entry with JCK is “inactive”.
As for `C/C=C/C=N/NC(=O)c1ccncc1`, the Potency entry in the experiment on ICS, in the experiment on JCK, with N140, with P93_24, in the experiment with P94_40 and with PAD was “inactive” throughout. The Potency entry in the experiment on PC15, in the experiment on PC26, in the experiment on PC49 and in the experiment with SC27B was “inactive” in each case.
As for `CC(=O)Nc1ccc(CC(=O)O)cc1`, the Potency entry in the experiment with ICS, in the experiment with JCK, in the experiment on N140, with P93_24, in the experiment with P94_40 and in the experiment with PAD was “inactive” each time. The Potency entry with PC15, in the experiment with PC26, with PC49 and in the experiment with SC27B was “inactive” each time.
Regarding `CCCCCCCCCCCCCCCCO`, the Potency entry in the experiment with ICS, with JCK, in the experiment with N140, with P93_24, in the experiment on P94_40 and in the experiment on PAD was “inactive” throughout. Moreover, the Potency entry in the experiment with PC15, with PC26, in the experiment on PC49 and with SC27B was “inactive” in each case.
For `Cc1cccc(C)c1NC(=O)c1ccccc1C(=O)O`, the Potency result in the experiment with ICS, with JCK, in the experiment with N140, in the experiment with P93_24, with P94_40 and in the experiment with PAD was “inactive” throughout. The Potency result with PC15, with PC26, in the experiment on PC49 and with SC27B was “inactive” each time.
For the compound `NC(=O)n1c(O)c(C(=O)c2cccs2)c2cc(Cl)ccc21`, the Potency entry in the experiment with ICS, in the experiment on JCK, in the experiment with N140, with P93_24, in the experiment with P94_40 and in the experiment on PAD was “inactive” in each case. In addition, the Potency result in the experiment with PC15, in the experiment on PC26, in the experiment on PC49 and with SC27B was “inactive” in each case.
In the case of `Cc1cc(NS(=O)(=O)c2ccc(N)cc2)nc(C)n1`, the Potency entry in the experiment with ICS, in the experiment on JCK, in the experiment on N140, in the experiment with P93_24, with P94_40 and with PAD was “inactive” each time. Besides, the Potency result with PC15, in the experiment with PC26, in the experiment with PC49 and in the experiment with SC27B was “inactive” in each case.
For the compound `CCN(CC)CCNC(=O)c1cc(Br)c(N)cc1OC`, the Potency entry in the experiment with ICS, in the experiment with JCK, in the experiment on N140, with P93_24, in the experiment on P94_40 and in the experiment with PAD was “inactive” in each case. Further, the Potency entry with PC15, in the experiment on PC26, in the experiment on PC49 and in the experiment on SC27B was “inactive” throughout.
On to `CC1(COc2ccc(CC3SC(=O)NC3=O)cc2)CCCCC1` (configuration not stated), for which the Potency entry in the experiment with ICS, in the experiment with JCK, with N140, in the experiment on P93_24, in the experiment on P94_40 and in the experiment with PAD was “inactive” in each case. Further, the Potency entry with PC15, in the experiment on PC26, with PC49 and in the experiment on SC27B was “inactive” each time.
For the compound `COP(=O)(OC)OC(c1ccc(Cl)cc1)P(=O)(OC)OC` (configuration not stated), the Potency entry in the experiment on ICS, in the experiment on JCK, in the experiment on N140, in the experiment on P93_24, in the experiment with P94_40 and in the experiment with PAD was “inactive” throughout. In addition, the Potency entry with PC15, with PC26, in the experiment with PC49 and in the experiment with SC27B was “inactive” in each case.
On to `Nc1nc(-c2ccccc2)c(Br)c(=O)[nH]1`, for which the Potency entry with ICS, in the experiment on JCK, in the experiment on N140, with P93_24, in the experiment with P94_40 and with PAD was “inactive” in each case. Moreover, the Potency result with PC15, with PC26, with PC49 and with SC27B was “inactive” throughout.
Consider `N#CCC(=O)NN`, for which the Potency result in the experiment on ICS, in the experiment on JCK, in the experiment on N140, with P93_24, with P94_40 and in the experiment on PAD was “inactive” in each case. Also, the Potency entry with PC15, in the experiment on PC26, with PC49 and in the experiment on SC27B was “inactive” throughout.
For the compound `CCN(CC)CCNC(=O)COc1ccc(OC)cc1`, the Potency result in the experiment on ICS, in the experiment with JCK, in the experiment on N140, with P93_24, in the experiment on P94_40 and in the experiment with PAD was “inactive” throughout. The Potency result in the experiment with PC15, in the experiment with PC26, in the experiment with PC49 and in the experiment with SC27B was “inactive” each time.
Consider `CCCc1ncc(C[n+]2ccccc2C)c(N)n1`, for which the Potency result in the experiment with ICS, in the experiment with JCK, in the experiment with N140, in the experiment with P93_24, in the experiment with P94_40 and in the experiment on PAD was “inactive” in each case. Also, the Potency entry in the experiment with PC15, in the experiment on PC26, in the experiment with PC49 and in the experiment with SC27B was “inactive” each time.
